# In ChEMBL document CHEMBL5308541, “MAIP: An Open-Source Tool to Enrich High-Throughput Screening Output and Identify Novel, Druglike Molecules with Antimalarial Activity” (ACS Med Chem Lett, 2023):
# Screen size: about 150,000 compounds; about 540 (0.36%) showed an effect of 50% or more. What follows is part of a selection rich in strong results, with near analogues and random picks from the rest.
# System: Plasmodium falciparum
# Assay: Primary screen in NF54 nanoGlo assay, in single point, at 2uM, 72h; a lower Z score goes with more inhibition
# Format: functional, Erythrocyte
# Settings: timepoint 72 hour
Compound,% Inhibition,Z score
CC(C)CCOc1ccc2[nH]c(-c3cc(N4CCC[C@@H]4CS(C)(=O)=O)ccn3)cc2c1,97%,-20.97
CCOc1cc2nccc(N3C[C@H]4CN(C)C[C@H]4C3)c2cc1OCC,99%,-21.22
O=C1c2cccc3cccc(c23)C(=O)N1CCc1nc2ccccc2s1,-1%,0.09
COCC(O)CN1CCC(NC2CCCNc3ccccc32)CC1 (stereo not given),-7%,1.28
O=C(c1cc(-c2ccccc2)[nH]n1)N1CCC(c2nc3cc(C(F)(F)F)ccc3s2)CC1,3%,-0.4
O[C@@H]1CCCCC[C@H]1Nc1cccc(-n2ccnc2)n1,-11%,1.62
O[C@H]1CCN(Cc2ccccc2CNc2cccc(-n3ccnc3)n2)C1,94%,-14.28
CCN1CCC[C@H](Nc2cccc(-n3ccnc3)n2)C1,46%,-6.91
CCn1nc(C(C)C)cc1C(=O)Nc1ccc(CC(=O)NC2CC2)cc1,3%,-0.75
Cc1cc(=O)[nH]c(-n2nc(C)cc2NC(=O)C(=O)N2CCC[C@H](C)C2)n1,4%,-0.54
Cc1cc(=O)[nH]c(-n2nc(C)cc2NC(=O)[C@H](C)n2nc3c(cc2=O)CCC3)n1,-7%,1.4
COC(=O)c1cn(CCNc2ccnc3cc(Cl)ccc23)cc2c(O)nnc1-2,97%,-19.19
Nc1cc(N2CCC(c3nc4cc(F)ccc4[nH]3)CC2)nc(N2CCOCC2)n1,52%,-10.32
Nc1cc(N2CCC(N3CCc4ccccc4C3)CC2)nc(N2CCOCC2)n1,5%,-0.91
Cc1cc(NC[C@H](O)COc2ccc(F)cc2)nc2ccccc12,68%,-11.87
Cn1nnc(C(=O)N2CCCCC23CCCCCC3)n1,64%,-13.81
CCN1C[C@H](Nc2nc(C)nc3sccc23)[C@@H](OC)C1,99%,-21.25
CN(C)C1CCN(CCN[C@H]2CCc3ccc(F)cc32)CC1,87%,-15.32
COc1ccc(C(O)CNC2CCc3ccc(F)cc32)cc1 (stereo not given),0%,0.04
Cc1cnccc1NCCNc1nc(C(C)(C)C)nc2c1cnn2C,20%,-3.05
Cc1cc(=O)n(CCN2CCN(C(=O)c3ccc[nH]3)CC2)c(=O)[nH]1,-9%,1.92
COc1ccc2cc(-c3cc(N)ccn3)[nH]c2c1,54%,-11.7
NC(=O)[C@H]1CCCN(CCCNc2cc(C(F)(F)F)nc(N3CCCC3)n2)C1,-5%,0.88
COc1ccc2c(C)cc(NCCCN3CCC[C@H](C(N)=O)C3)nc2c1,57%,-8.7
Cc1cc(NCCCN2CCC(C(=O)O)CC2)nc2ccccc12,-15%,2.33
c1ccc(CN2CCC(CCNC[C@@H]3CCCN4CCCC[C@H]34)CC2)cc1,57%,-10.03
Fc1ccc(-n2cc(CNCCC3CCN(c4ccncc4)CC3)cn2)cc1,91%,-15.93
Fc1ccc2c(CCNCc3cnn(-c4ccccc4)c3)c[nH]c2c1,-3%,0.71

Compound,% Inhibition,Z score
CCN1CCN(c2ccccc2CNCCC2CCN(C)CC2)CC1,27%,-4.06
c1ccc2c(CNCCC3CCN(c4ccncc4)CC3)csc2c1,80%,-17.16
CN1CCN(CC[C@H]2CCCCN2Cc2cnn(-c3ccc(F)cc3)c2)CC1,3%,-0.51
Cc1cccc2c(-c3ccc(N4CCN(C)CC4)nn3)c[nH]c12,-16%,2.75
CNC(=O)CN1CCC(Nc2ncnc3ccc(C(C)C)cc23)CC1,2%,-0.48
COc1ccc2[nH]cc(C3=CCN(c4ccc5nnc(-c6ccccc6F)n5n4)CC3)c2c1,51%,-8.85
Fc1ccccc1-c1nnc2ccc(NCc3ccccc3OC3CCCC3)nn12,-5%,0.8
C[C@@H](CNC1CCN(C2CCN(C)CC2)CC1)c1cccc(Cl)c1,97%,-17.23
FC(F)(F)Oc1cccc(CNC2CCN(C3CC3)CC2)c1,-13%,2.24
CCCc1cccc(CNC2CCN(C3CCN(C)CC3)CC2)c1,76%,-16.27
CN1CCC(N2CCC(NCc3cccc4nsnc34)CC2)CC1,14%,-2.08
Cc1cccc([C@@H](C)CNC2CCN(CCN3CCOCC3)CC2)c1,-4%,0.67
Cn1cc(-c2cncc(C(=O)NC3CCN(c4cccc(F)c4)CC3)c2)cn1,50%,-10.8
Cc1cc(N2CC3COCCC3(C(=O)O)C2)nc2ccc(F)cc12 (stereo not given),76%,-13.26
O=C(c1cccc(OCCc2ccccc2)c1)N1CC2COCCC2(C(=O)O)C1 (stereo not given),-3%,0.52
Cc1sc2nc(-c3ccccn3)nc(NCCc3nccn3C)c2c1-c1ccccc1,71%,-14.01
CCN1CCN(CC2CN(C/C=C/c3ccc(OC)cc3)CC2CO)CC1 (stereo not given),-3%,0.7
O=C1CN(C2CCN(CC3CCCCC3)CC2)[C@]2(CCOC2)CN1Cc1ccccc1,-8%,1.39
Brc1ccc2[nH]c3c(c2c1)CCCC3NC1CCc2[nH]cnc2C1 (stereo not given),98%,-19.51
CN(C)C1(CNc2nc(C(F)(F)F)nc3cc4c(cc23)OCO4)CCCCCC1,54%,-8.21
CN(C)C1(CNc2nc(C(F)(F)F)nc3cc(F)ccc23)CCCCCC1,61%,-9.21
CN(C)c1nc(N2CCC(N3CCN(CCO)CC3)CC2)ncc1F,-1%,0.13
Cc1ccccc1CN1CCC(CNc2c3c(nc4ccccc24)CCC3)CC1,94%,-16.23
C[C@@H](c1cccc(-c2nccc3ncccc23)c1)N1CCCC1,-7%,1.08
Cc1cc(N2CCC(NCCCN3CCCc4ccccc43)CC2)nc(N)n1,53%,-8.02
Cc1ccc2nc(CCCNC3CCN(c4cc(C)nc(N)n4)CC3)oc2c1,40%,-6.03
Cc1cc(N2CCC(NCCc3cnn(-c4ccccc4)c3)CC2)nc(N)n1,-2%,0.43
